Records with an inconclusive call do not appear. Active and inactive are the calls of the source. The call rests on the fitted dose curve; in most records, active means well fitted inhibition curve with a large enough effect; inconclusive means small, poorly fitted or top-dose-only effect; inactive means no such curve, though single readings can be large or run the other way.
Each compound was assayed on Zika virus NS2B-NS3 protease (linked) (assay: Optimization screen NINDS Rhodamine qHTS for Zika virus inhibitors: Linked NS2B-NS3 protease assay). Conditions: fluorogenic rhodamine substrate; series mostly up to 105 µM.
Text: Avindra Nath, Ph.D., National Institute of Neurological Disorders and Stroke (NINDS), Bethesda, MD
Radhakrishnan Padmanabhan, Ph.D., Georgetown University (GU), Washington D.C.
Zika Virus causes congenital defects, including microcephaly and is associated with Guillain-Barre syndrome, eningoencephalitis and myelitis in infected adult. […] Using a target-based approach, we hope to establish a screening paradigm to uncover novel, cell-active NS2B-NS3 protease (Zika Virus) specific inhibitors from NCATS' collection of small molecules using qHTS.
Four assay panel was created to identify potential Zika Virus inhibitors. Namely, (1) GU unlinked NS2B-NS3 AMC tagged protease qHTS, (2) GU unlinked NS2B-NS3 Rhodamine tagged protease qHTS, (3) NINDS linked NS2B-NS3 AMC tagged protease qHTS, (4) NINDS linked NS2B-NS3 Rhodamine tagged protease qHTS. Active compounds were re-acquired and re-screened to confirm inhibition. Inhibitors were further screened against various confirmatory and counterscreens in dose response format.
Early Translation Branch (ETB)
National Center for Advancing Translational Sciences (NCATS), Rockville, MD
National Institute of Health (NIH), Bethesda, Maryland
For the linked assay, Nath lab (NINDS) provided the purified linked NS2B-NS3 protease which is consists of hydrophilic domain of NS2B linked to the NS3 protease domain by a flexible (-GGGGSGGGG-) linker. Control compound aprotinin is obtained from Thermo Scientific (#78432; Waltham, Massachusetts). Rhodamine110 substrate ([N-Cbz]-Nle-Lys-Arg-Arg-Rhod110-Arg-Arg-Lys-Nle-[N-Cbz]) was purchased from either Genscript or Bachem.
1536-well Protease (Rhodamine110 Substrate) Assay:
Briefly, 3 microL of enzyme (25 nM final concentration), in assay buffer (10 mM Tris-HCl pH 8.0 with 0.01% Tween 20) were dispensed into a 1,536-well solid-bottom black plate (Greiner Bio One, Monroe, NC). Twenty-three nL of compounds (final concentration range 7.28 nM to 114 microM) or control Aprotinin (final concentration range 3.47 nM to 114 microM) were transferred via Wako Pin-tool (Wako Automation, Richmond, VA). Samples were incubated (room temperature, protected from light) for 15 minutes followed by a 1 microL Rhodamine110 substrate addition (1.5 microM final concentration). Plates were then immediately read on a ViewLux High-throughput CCD imager (PerkinElmer, Waltham, MA) equipped with FITC fluorescence optics (480(20) nm excitation, 540(25) nm emission), then incubated (room temperature, protected from light) for 15 minutes (~15% conversion). The change in fluorescence intensity over the 15-minute reaction period was normalized against no-inhibitor and no-enzyme controls and the resulting percent inhibition data were fitted to a 4-parameter Hill equation. Aprotinin was used as intraplate control.

Potency, inactive:
N[C@H](C(=O)O)c1ccc(O)cc1
Nc1ccn([C@@H]2O[C@H](CO)[C@@H](O)C2(F)F)c(=O)n1
CCc1nc(N)nc(N)c1-c1ccc(Cl)cc1
